# Source: PMC4336329 (PLoS ONE, 2015)
# About 14,000 (4.5%) of roughly 310,000 compounds showed an effect of 50% or more. The effect is printed as a negative number. The full list was thinned out, with strong results kept by preference.
# Biological target: human ether-à-go-go-related gene (hERG) potassium channel (human, UniProt Q12809)
# Test: primary screen, population patch clamp on CHO cells stably expressing hERG; higher = less effect of the substance
# 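Further: peak tail current of the secondary pulse compared with the same well before compound.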
# human ether-à-go-go-related gene (hERG) potassium channel, sequence (Q12809 whole entry, looked up): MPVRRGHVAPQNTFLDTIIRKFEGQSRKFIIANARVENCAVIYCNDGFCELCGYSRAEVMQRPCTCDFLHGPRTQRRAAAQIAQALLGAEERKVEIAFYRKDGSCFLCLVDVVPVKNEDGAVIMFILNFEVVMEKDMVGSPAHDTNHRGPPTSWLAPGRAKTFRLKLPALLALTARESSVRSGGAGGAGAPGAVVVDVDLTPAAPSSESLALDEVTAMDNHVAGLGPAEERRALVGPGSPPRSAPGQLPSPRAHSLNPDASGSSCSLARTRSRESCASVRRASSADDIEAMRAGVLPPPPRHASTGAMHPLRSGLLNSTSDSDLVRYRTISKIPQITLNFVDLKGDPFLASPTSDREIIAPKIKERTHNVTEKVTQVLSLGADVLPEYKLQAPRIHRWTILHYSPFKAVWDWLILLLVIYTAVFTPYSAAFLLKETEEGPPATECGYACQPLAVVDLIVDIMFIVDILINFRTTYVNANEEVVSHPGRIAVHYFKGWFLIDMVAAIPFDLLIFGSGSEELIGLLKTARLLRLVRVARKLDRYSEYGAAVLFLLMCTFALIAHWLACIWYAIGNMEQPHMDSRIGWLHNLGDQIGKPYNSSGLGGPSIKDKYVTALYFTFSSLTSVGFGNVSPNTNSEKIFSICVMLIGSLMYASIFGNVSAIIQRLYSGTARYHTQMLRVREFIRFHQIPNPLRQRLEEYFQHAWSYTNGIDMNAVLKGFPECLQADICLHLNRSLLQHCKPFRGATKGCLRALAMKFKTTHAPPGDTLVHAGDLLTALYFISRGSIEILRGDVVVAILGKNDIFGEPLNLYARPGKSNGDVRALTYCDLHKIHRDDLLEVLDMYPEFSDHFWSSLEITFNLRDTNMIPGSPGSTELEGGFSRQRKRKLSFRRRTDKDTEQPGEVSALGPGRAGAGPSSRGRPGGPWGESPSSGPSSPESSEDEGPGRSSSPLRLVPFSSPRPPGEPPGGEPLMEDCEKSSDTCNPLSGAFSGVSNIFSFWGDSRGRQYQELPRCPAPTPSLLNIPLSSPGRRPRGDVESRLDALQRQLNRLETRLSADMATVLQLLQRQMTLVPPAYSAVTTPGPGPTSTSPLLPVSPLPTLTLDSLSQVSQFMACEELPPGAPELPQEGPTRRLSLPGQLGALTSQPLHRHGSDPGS
row,SMILES,"hERG current change (%, negative = inhibition) at 10uM"
1,Cc1ccccc1C(=O)N=c1sccn1C,24.7%
2,Cc1cccc(COc2coc(CN3CCN(C(=O)c4ccco4)CC3)cc2=O)c1,-50.7%
3,CCn1ccnc1CN(C)C(=O)C1CCC(=O)N(Cc2cccc(C(F)(F)F)c2)C1 (centres unmarked),-22.8%
4,CCOc1cccc(-c2nn3c(-c4ccco4)nnc3s2)c1,-49.4%
5,COCCCNC(=O)c1ccc(CS(=O)(=O)c2ccc(OC)cc2)o1,5.86%
6,COC(=O)c1cc(N2CCNCC2)nc2ccccc12.Cl,-17%
7,O=C(c1ccc2c3c(cccc13)CC2)C1CCCN(Cc2cccnc2)C1 (centres unmarked),-63.4%
8,CCN1C(=O)[C@H]2[C@@H](c3ccc(SC4CCCCC4)c(OC)c3)N3CCCC[C@@]3(C(=O)OC)[C@H]2C1=O.O=C(O)C(F)(F)F,13%
9,COc1ccc(N2CCN(C(=O)CSc3ncnc4c3cnn4-c3ccccc3C)CC2)cc1,10.8%
10,COc1cc(C#N)ccc1OCC(=O)Nc1ccc(C)c(S(=O)(=O)N2CCOCC2)c1,-36.1%
11,Cc1nc(SCc2nc3ccccc3[nH]2)c2oc3ccccc3c2n1,1.04%
12,CN(C)CCCN(C(=O)c1ccc(S(=O)(=O)N2CCc3ccccc3C2)cc1)c1nc2c(F)cccc2s1.Cl,4.85%
13,CC(CCN1CCN(c2ccc(F)cc2)CC1)c1ccccc1 (centres unmarked),-64.3%
14,COc1ccc2c(COC(=O)CC3Sc4ccccc4NC3=O)cc(=O)oc2c1 (centres unmarked),-44.1%
15,CCN1CCN(c2oc(COc3ccc(-c4ccccc4)cc3)nc2C#N)CC1,-55.8%
16,CCOc1cccc2sc(N(CCCN(C)C)C(=O)c3ccc(C(=O)c4ccccc4)cc3)nc12.Cl,-72.1%
17,Cc1nc(NCc2cccnc2)c2c3c(sc2n1)CCCC3,-70.2%
18,COc1ccc(C(=O)NCC(C)(C)N2CCOCC2)cc1S(=O)(=O)N1CCCC1,-8.82%
19,COc1ccc(OC)c(S(=O)(=O)N2CCN(CC(O)COc3ccc(C#N)cc3)CC2)c1 (centres unmarked),-66.2%
20,O=C(O)C(=O)O.O=C(c1cccc(F)c1)N1CCN(Cc2c[nH]c3ccccc23)CC1,-9.05%
21,O=C(Cc1ccccn1)c1ccc(O)cc1O,21.5%

row,SMILES,"hERG current change (%, negative = inhibition) at 10uM"
1,CCOc1ccc(CN(C)C(=O)c2ccc(NC(=O)CC3SC(N4CCCC4)=NC3=O)cc2)cc1 (centres unmarked),7.53%
2,CCCn1nc(C(=O)NNC(=O)CCOc2ccccc2OCC)c2ccccc2c1=O,-21.8%
3,CCOC(=O)c1[nH]c2ccc(F)cc2c1NC(=O)c1ccccc1C(=O)O,19.4%
4,COc1ccc(NC(=O)CSc2nc(=O)n(CCN3CCOCC3)c3c2CCC3)cc1,0.105%
5,COc1ccc(S(=O)(=O)N(CC(=O)NC2CC2)c2ccc(C)cc2)cc1,-0.125%
6,CCOC(=O)c1ccccc1NC(=O)CN(c1ccccc1)S(=O)(=O)N(C)C,-19.9%
7,CCN(Cc1ccccc1)c1ccc(/C=N/NS(=O)(=O)c2cccc([N+](=O)[O-])c2)cc1,10.3%
8,COc1ccc(CC(=O)Nc2nc3n(n2)C(c2ccccc2)CC(=O)N3)cc1OC (centres unmarked),5.18%
9,Cc1cc(C)n(CCn2nc(C)cc2C)n1,4.43%
10,Cc1ccc(C(=O)N2CCN(c3ccc([N+](=O)[O-])c(NCc4cccnc4)c3)CC2)cc1,-59.4%
11,Cc1cc(C)nc(NS(=O)(=O)c2ccc(NC(=O)COc3ccccc3F)cc2)n1,4.9%
12,CCOc1ccc(CN(C)C(=O)c2ccc(=O)[nH]c2)cc1,16.6%
13,Nc1cc(C(=O)O)c(Oc2ccc(Cl)cc2Cl)cc1C(=O)O,7.83%
14,Cc1ccc(S(=O)(=O)N2CCN(Cc3csc(C)n3)CC2)cc1,6.87%
15,CCc1ccccc1NC(=O)CN1CCN(CC(=O)Nc2cc(C)ccc2OC)CC1,-28.4%
16,CCOCCCNC(=O)CN1C(=O)COc2ccc(S(=O)(=O)N3CCC(C)CC3)cc21,6.25%
17,O=C(CN1C(=O)NC(c2ccccc2)(c2ccccc2)C1=O)N1CCN(c2ccc(F)cc2)CC1,-68.4%
18,CCOc1ccc(/C=N\NC(=O)c2c(C)nc3cc(C)ccn23)cc1,-2.47%
19,CCc1cc(=O)oc2cc(C)cc(OCc3nn[nH]n3)c12,-5.99%
20,CCOC(=O)C1=C(C)NC(C)=C(C(=O)OCC)C1C(=O)OCC(=O)N1CCc2ccccc21,-1.82%
21,O=C(COc1ccc(Nc2ccccc2)cc1)Nc1ccncc1,-30.1%

row,SMILES,"hERG current change (%, negative = inhibition) at 10uM"
1,CC(c1nc2ccccc2c(=O)[nH]1)N1CCN(C)CC1 (centres unmarked),-5.2%
2,CN1CC(C(=O)c2ccc(Cl)cc2)C(c2ccccc2F)C1 (centres unmarked),-46.5%
3,CCc1cccc(NC(=O)c2cccc3c2C(=O)N(CC2CCCO2)C3)c1 (centres unmarked),-72.2%
4,CC1=C(C(N)=O)C(c2ccccc2[N+](=O)[O-])n2ncnc2N1 (centres unmarked),7.69%
5,O=C(NCc1ccccc1)C1Cc2ccccc2CN1C(=O)c1ccco1 (centres unmarked),-12.2%
6,O=C(Nc1nc2ccc(S(=O)(=O)N3CCCC3)cc2s1)c1ccco1,11.5%
7,CN(CC(=O)Nc1ccccc1Cl)C(=O)COC(=O)c1ccc(S(=O)(=O)C(F)F)cc1,-69.9%
8,N#Cc1ccsc1NC(=O)C1CCN(S(=O)(=O)c2cccs2)CC1,-20.2%
9,Cc1nc(SCC(=O)NCc2ccco2)nc(C)c1C,-6.76%
10,O=C(N/N=C/c1ccccc1OCc1ccccc1)c1cccs1,5.13%
11,CCOc1ccc(S(=O)(=O)N2CCC(C(=O)OC(C)C(=O)N3CCOCC3)CC2)cc1 (centres unmarked),-25.2%
12,Cc1ccc(S(=O)(=O)N2CCOC2CNC(=O)C(=O)NCCc2ccccc2)cc1 (centres unmarked),-25.6%
13,COc1ccc(-n2cccc2C=O)cc1,16.7%
14,NS(=O)(=O)c1ccc(CNS(=O)(=O)c2ccc3ccccc3c2)cc1,1.74%
15,Cc1cc(C)n(CC(C)NC(=O)c2cc(COc3c(F)cccc3F)on2)n1 (centres unmarked),1.49%
16,O=C1NC(=O)N(c2ccc(Cl)cc2)C(=O)/C1=C\c1ccc(Sc2nc3ccccc3[nH]2)o1,-65.6%
17,CC1CC(C)CN(C(=O)c2cc(-c3ccccn3)nc3ccccc23)C1 (centres unmarked),-6.19%
18,Cl.N=c1n(CCO)c2ccccc2n1Cc1ccc(Cl)cc1,-40.1%
19,CC(C)Oc1ccc(S(=O)(=O)N2CCOCC2)cc1NC(=O)c1cc([N+](=O)[O-])ccc1N1CCOCC1,-45.7%
20,CN1CCN(S(=O)(=O)c2cccc(C(=O)O)c2)CC1,10.8%
21,CCCCCCC(=O)Nc1ccc(C(=O)N2CCCC2)cc1,0.864%

row,SMILES,"hERG current change (%, negative = inhibition) at 10uM"
1,Cc1ccc2c(c1)c1nnc(SCC(=O)N3CCN(c4ccc(F)cc4)CC3)nc1n2CC(=O)O,-63.1%
2,CN1C2CCC1CC(OC(=O)c1ccc(Cl)cc1)(C(=O)O)C2.Cl (centres unmarked),1.82%
3,Cc1ccc(C(=O)COC(=O)c2cc(Cl)ccc2O)cc1[N+](=O)[O-],10.4%
4,Cl.c1ccc2c(c1)oc1c(N3CCOCC3)ncnc12,9.53%
5,COc1ccc(Br)c(-c2nnc(CS(=O)(=O)c3ccccc3)o2)c1,-29.3%
6,COc1ccc(C2CC(=O)C=C(NCCC(C)C)C2)cc1 (centres unmarked),-73.2%
7,CCn1cc(C(=O)NCC2CCCO2)c(=O)c2cc(S(=O)(=O)N3CCC(C)CC3)ccc21 (centres unmarked),-28.1%
8,O=C(Cn1cc(C(F)(F)F)ccc1=O)NCc1ccc(F)cc1,15.6%
9,O=c1nc2ccccc2c(NS(=O)(=O)c2ccccc2)n1-c1ccccc1,2.7%
10,COc1ccc(CSc2nnnn2C)cc1F,-6.74%
11,O=C(CCCC(=O)N(CC(=O)NC1CCCCC1)Cc1ccccc1)Nc1ccccn1,-6.57%
12,Cc1cc(NC(=O)CCC(=O)N(Cc2ccccc2)C2(C(=O)NC3CCCCC3)CCCC2)no1,21.1%
13,CCN1C(=O)C2(C(C(=O)c3ccc(C)o3)=C(O)C(=O)N2CCCN2CCOCC2)c2ccccc21 (centres unmarked),0.0517%
14,Clc1ccccc1Cn1nnc(-c2ccccc2)n1,4.02%
15,CCN(C(=O)Cc1c(C(=O)O)n(C)c2ccccc12)c1cc(OC)ccc1OC,11.9%
16,Cc1ccc(C(=O)N/C(=C\c2ccc(Cl)cc2)C(=O)NCC2CCCO2)cc1 (centres unmarked),-49%
17,Fc1ccccc1N1CCN(CCCc2ccccc2)CC1,-64.7%
18,CC(CCc1ccccc1)N(C)CC(O)c1cccc([N+](=O)[O-])c1.Cl (centres unmarked),-68.6%
19,CC(C)Cn1c(N)c(C(=O)COC(=O)c2cc(C(F)(F)F)nc3c(C(F)(F)F)cccc23)c(=O)n(C)c1=O,7.27%
20,Cc1cccc(NC(=O)c2ccccc2NC(=O)C(C)(C)C)n1,-0.982%
